{"source": "paper doi:10.1101/2024.03.05.583629", "key": {"[1]": {"target": "pT7_6His-AlfaTag-HOXD13 (human, UniProt P35453 263-343)", "sequence (P35453 263-343)": "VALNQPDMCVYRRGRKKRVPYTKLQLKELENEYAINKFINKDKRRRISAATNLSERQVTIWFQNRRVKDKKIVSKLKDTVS", "assay": "PADIT-seq", "settings": "dsDNA, one strand shown"}, "[2]": {"target": "pT7_6His-AlfaTag-ZIF268 (human, UniProt P18146 335-423)", "assay": "PADIT-seq", "settings": "dsDNA, one strand shown"}}}
{"sequence": "CTCGAGGATATCAAGATCTGGCCTCGGCAGGATAAAAGGAACCTCTAGCTAGCCGACTCACTATAGGGATAATCGCCCTGAGCAAAGACC", "values": [{"measurement": "binding signal", "setting": "[1]", "value": "0.374 ± 0.0721", "unit": "log2FC"}, {"measurement": "binding signal", "setting": "[2]", "value": "0.0545 ± 0.0675", "unit": "log2FC"}]}
{"sequence": "CTCGAGGATATCAAGATCTGGCCTCGGCGAATTAAAAGGAACCTCTAGCTAGCCGACTCACTATAGGGATAATCGCCCTGAGCAAAGACC", "values": [{"measurement": "binding signal", "setting": "[1]", "value": "1.47 ± 0.0704", "unit": "log2FC"}, {"measurement": "binding signal", "setting": "[2]", "value": "0.0118 ± 0.0724", "unit": "log2FC"}]}
{"sequence": "CTCGAGGATATCAAGATCTGGCCTCGGCCCCCTAAAAGGAACCTCTAGCTAGCCGACTCACTATAGGGATAATCGCCCTGAGCAAAGACC", "values": [{"measurement": "binding signal", "setting": "[1]", "value": "0.578 ± 0.0983", "unit": "log2FC"}, {"measurement": "binding signal", "setting": "[2]", "value": "0.267 ± 0.0922", "unit": "log2FC"}]}
{"sequence": "CTCGAGGATATCAAGATCTGGCCTCGGCAGTTTAAAAGGAACCTCTAGCTAGCCGACTCACTATAGGGATAATCGCCCTGAGCAAAGACC", "values": [{"measurement": "binding signal", "setting": "[1]", "value": "2.23 ± 0.0764", "unit": "log2FC"}, {"measurement": "binding signal", "setting": "[2]", "value": "0.0518 ± 0.0805", "unit": "log2FC"}]}
{"sequence": "CTCGAGGATATCAAGATCTGGCCTCGGCGTCATAAAAGGAACCTCTAGCTAGCCGACTCACTATAGGGATAATCGCCCTGAGCAAAGACC", "values": [{"measurement": "binding signal", "setting": "[1]", "value": "2.72 ± 0.0783", "unit": "log2FC"}, {"measurement": "binding signal", "setting": "[2]", "value": "0.00486 ± 0.0824", "unit": "log2FC"}]}
{"sequence": "CTCGAGGATATCAAGATCTGGCCTCGGCTCGGTAAAAGGAACCTCTAGCTAGCCGACTCACTATAGGGATAATCGCCCTGAGCAAAGACC", "values": [{"measurement": "binding signal", "setting": "[1]", "value": "0.426 ± 0.0878", "unit": "log2FC"}, {"measurement": "binding signal", "setting": "[2]", "value": "0.074 ± 0.0831", "unit": "log2FC"}]}
{"sequence": "CTCGAGGATATCAAGATCTGGCCTCGGCTTTTTATTTGGAACCTCTAGCTAGCCGACTCACTATAGGGATAATCGCCCTGAGCAAAGACC", "values": [{"measurement": "binding signal", "setting": "[1]", "value": "2.91 ± 0.0833", "unit": "log2FC"}, {"measurement": "binding signal", "setting": "[2]", "value": "0.188 ± 0.0912", "unit": "log2FC"}]}
{"sequence": "CTCGAGGATATCAAGATCTGGCCTCGGCATTTTACGGGGAACCTCTAGCTAGCCGACTCACTATAGGGATAATCGCCCTGAGCAAAGACC", "values": [{"measurement": "binding signal", "setting": "[1]", "value": "3.18 ± 0.0854", "unit": "log2FC"}, {"measurement": "binding signal", "setting": "[2]", "value": "0.0766 ± 0.0939", "unit": "log2FC"}]}
{"sequence": "CTCGAGGATATCAAGATCTGGCCTCGGCTTTTTACCAGGAACCTCTAGCTAGCCGACTCACTATAGGGATAATCGCCCTGAGCAAAGACC", "values": [{"measurement": "binding signal", "setting": "[1]", "value": "0.621 ± 0.101", "unit": "log2FC"}, {"measurement": "binding signal", "setting": "[2]", "value": "0.0254 ± 0.098", "unit": "log2FC"}]}
{"sequence": "CTCGAGGATATCAAGATCTGGCCTCGGCATTTTACGTGGAACCTCTAGCTAGCCGACTCACTATAGGGATAATCGCCCTGAGCAAAGACC", "values": [{"measurement": "binding signal", "setting": "[1]", "value": "2.63 ± 0.0745", "unit": "log2FC"}, {"measurement": "binding signal", "setting": "[2]", "value": "0.139 ± 0.0815", "unit": "log2FC"}]}
{"sequence": "CTCGAGGATATCAAGATCTGGCCTCGGCTCATGGGCGGGAACCTCTAGCTAGCCGACTCACTATAGGGATAATCGCCCTGAGCAAAGACC", "values": [{"measurement": "binding signal", "setting": "[1]", "value": "-1.04 ± 0.124", "unit": "log2FC"}, {"measurement": "binding signal", "setting": "[2]", "value": "0.0784 ± 0.105", "unit": "log2FC"}]}
{"sequence": "CTCGAGGATATCAAGATCTGGCCTCGGCGCGGATGCGGGAACCTCTAGCTAGCCGACTCACTATAGGGATAATCGCCCTGAGCAAAGACC", "values": [{"measurement": "binding signal", "setting": "[1]", "value": "0.465 ± 0.106", "unit": "log2FC"}, {"measurement": "binding signal", "setting": "[2]", "value": "0.109 ± 0.102", "unit": "log2FC"}]}
{"sequence": "CTCGAGGATATCAAGATCTGGCCTCGGCCATCCACGCGGAACCTCTAGCTAGCCGACTCACTATAGGGATAATCGCCCTGAGCAAAGACC", "values": [{"measurement": "binding signal", "setting": "[1]", "value": "-1.04 ± 0.111", "unit": "log2FC"}, {"measurement": "binding signal", "setting": "[2]", "value": "0.00839 ± 0.0869", "unit": "log2FC"}]}
{"sequence": "CTCGAGGATATCAAGATCTGGCCTCGGCGCGTGGGGTGGAACCTCTAGCTAGCCGACTCACTATAGGGATAATCGCCCTGAGCAAAGACC", "values": [{"measurement": "binding signal", "setting": "[1]", "value": "-1.1 ± 0.157", "unit": "log2FC"}, {"measurement": "binding signal", "setting": "[2]", "value": "1.28 ± 0.111", "unit": "log2FC"}]}
{"sequence": "CTCGAGGATATCAAGATCTGGCCTCGGCTTTTTAGGCGGAACCTCTAGCTAGCCGACTCACTATAGGGATAATCGCCCTGAGCAAAGACC", "values": [{"measurement": "binding signal", "setting": "[1]", "value": "0.0492 ± 0.119", "unit": "log2FC"}, {"measurement": "binding signal", "setting": "[2]", "value": "0.0276 ± 0.11", "unit": "log2FC"}]}
{"sequence": "CTCGAGGATATCAAGATCTGGCCTCGGCCGCTTTCGCGGAACCTCTAGCTAGCCGACTCACTATAGGGATAATCGCCCTGAGCAAAGACC", "values": [{"measurement": "binding signal", "setting": "[1]", "value": "-1.06 ± 0.128", "unit": "log2FC"}, {"measurement": "binding signal", "setting": "[2]", "value": "0.0116 ± 0.104", "unit": "log2FC"}]}
{"sequence": "CTCGAGGATATCAAGATCTGGCCTCGGCCGCTTGCGCGGAACCTCTAGCTAGCCGACTCACTATAGGGATAATCGCCCTGAGCAAAGACC", "values": [{"measurement": "binding signal", "setting": "[1]", "value": "-0.985 ± 0.131", "unit": "log2FC"}, {"measurement": "binding signal", "setting": "[2]", "value": "0.0632 ± 0.103", "unit": "log2FC"}]}
{"sequence": "CTCGAGGATATCAAGATCTGGCCTCGGCTAGTGGGCGGGAACCTCTAGCTAGCCGACTCACTATAGGGATAATCGCCCTGAGCAAAGACC", "values": [{"measurement": "binding signal", "setting": "[1]", "value": "-0.725 ± 0.112", "unit": "log2FC"}, {"measurement": "binding signal", "setting": "[2]", "value": "1.78 ± 0.084", "unit": "log2FC"}]}
{"sequence": "CTCGAGGATATCAAGATCTGGCCTCGGCGCGCAGGCGGGAACCTCTAGCTAGCCGACTCACTATAGGGATAATCGCCCTGAGCAAAGACC", "values": [{"measurement": "binding signal", "setting": "[1]", "value": "-1.07 ± 0.126", "unit": "log2FC"}, {"measurement": "binding signal", "setting": "[2]", "value": "0.339 ± 0.0965", "unit": "log2FC"}]}
{"sequence": "CTCGAGGATATCAAGATCTGGCCTCGGCCGCGCCCGCGGAACCTCTAGCTAGCCGACTCACTATAGGGATAATCGCCCTGAGCAAAGACC", "values": [{"measurement": "binding signal", "setting": "[1]", "value": "-1.09 ± 0.134", "unit": "log2FC"}, {"measurement": "binding signal", "setting": "[2]", "value": "0.0207 ± 0.105", "unit": "log2FC"}]}
{"sequence": "CTCGAGGATATCAAGATCTGGCCTCGGCGCGTGGGTCGGAACCTCTAGCTAGCCGACTCACTATAGGGATAATCGCCCTGAGCAAAGACC", "values": [{"measurement": "binding signal", "setting": "[1]", "value": "-0.691 ± 0.125", "unit": "log2FC"}, {"measurement": "binding signal", "setting": "[2]", "value": "1.38 ± 0.0983", "unit": "log2FC"}]}
{"sequence": "CTCGAGGATATCAAGATCTGGCCTCGGCCCTTTAAAAGGAACCTCTAGCTAGCCGACTCACTATAGGGATAATCGCCCTGAGCAAAGACC", "values": [{"measurement": "binding signal", "setting": "[1]", "value": "2.14 ± 0.0827", "unit": "log2FC"}, {"measurement": "binding signal", "setting": "[2]", "value": "0.0924 ± 0.0888", "unit": "log2FC"}]}
{"sequence": "CTCGAGGATATCAAGATCTGGCCTCGGCACAGTAAAAGGAACCTCTAGCTAGCCGACTCACTATAGGGATAATCGCCCTGAGCAAAGACC", "values": [{"measurement": "binding signal", "setting": "[1]", "value": "1.94 ± 0.076", "unit": "log2FC"}, {"measurement": "binding signal", "setting": "[2]", "value": "0.04 ± 0.0816", "unit": "log2FC"}]}
{"sequence": "CTCGAGGATATCAAGATCTGGCCTCGGCCGCCAGCGCGGAACCTCTAGCTAGCCGACTCACTATAGGGATAATCGCCCTGAGCAAAGACC", "values": [{"measurement": "binding signal", "setting": "[1]", "value": "-0.898 ± 0.171", "unit": "log2FC"}, {"measurement": "binding signal", "setting": "[2]", "value": "0.462 ± 0.139", "unit": "log2FC"}]}
